Sm TGR block = inhibitors of Schistosoma mansoni thioredoxin glutathione reductase; Q962Y6; purified TGR, DTNB reduction, TNB absorbance 405 nm; Potency, µM (top dose mostly 114 µM), inactives show top-dose activity change, negative = inhibition, most hits filed as inhibitors; hit rate 3% among 360,000; AID 485364; note: nearly all actives have a fitted effect of over 60% in size
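Kinetic colorimetric format: TGR-catalysed, NADPH-driven DTNB reduction monitored via TNB absorbance. Enzyme dispensed at 20 nM; compound exposure 15 min at room temperature before reaction start.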
RE007 growth inh = less growth of the S. pombe RE007 Vpr strain; S. pombe RE007 Vpr strain, BacTiter-Glo ATP luminescence, 24 h; Potency, µM (series often up to 92.2 µM), inactives show at the highest dose activity change, negative = less growth, hits mostly inhibitors; hit rate 0.21% among 360,000; AID 651644; active = well fitted falling curve with a large enough effect; inconclusive = small, poorly fitted or top-dose-only effect; inactive = no such curve, though single readings can be large or run the other way; note: nearly all actives have a fitted effect of over 50% in size
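Fission yeast strain RE007, carrying one chromosomally integrated HIV-1 vpr copy, was seeded at OD 0.01 in PMG+AL medium with 23 nL pinned compound. After 24 h at 30 °C and 99% humidity, viability was read by BacTiter-Glo luminescence.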
Lassa entry inh = blocks Lassa virus binding to or entry into cells. Lassa virus pseudotype entry inhibition, cell reporter. Potency, µM (series often up to 37.9 µM), inactives show at the highest dose activity change, negative = inhibition, most hits filed as inhibitors. hit rate 1.2% among 300,000; calls by dose curve; tested in HEK293 cells; note: nearly all actives have a fitted effect of over 50% in size
FMDV inh = blocks foot and mouth disease virus. FMDV antiviral cell-based qHTS. Potency, µM (doses to about 57.9 µM), without a hit: top-dose activity change, negative = inhibition, actives largely listed as inhibitors. hit rate 1.2% among 410,000. AID 1159524; calls by dose curve; tested in HEK293T cells; note: read-out not given here; nearly all actives have a fitted effect of over 45% in size
HCV inhibitor = HCV inhibition | Huh7.5.1 HCVcc-Cre infection, luciferase reporter, 44 h | Potency, µM (doses to about 41.8 µM), inactives show top-dose activity change, negative = inhibition, actives largely listed as inhibitors | hit rate 3.4% among 340,000
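HCVcc-Cre virus at an moi near 0.5 was added right after compound to cells cultured 4 h from seeding (1,000 cells/well). Luciferase activity was determined 44 h later, 15 min after substrate addition at RT.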
MARV entry inh = inhibitors of Marburg virus binding or cell entry | hit rate 1.8% among 300,000 | Marburg virus pseudotyped entry inhibition, cell reporter | Potency, µM (series often up to 37.8 µM), without a hit: top-dose activity change, negative = inhibition, most hits filed as inhibitors; calls by dose curve; tested in HEK293 cells
Starred values were filed as active, the others as inactive; [ ] = another dose, or the depositor's remark. Shown are actives, neighbours in structure and some others; about 7.2% of the full set was active somewhere. Unless noted, calls come from the whole dose curve; as a rule, active = well fitted curve in the direction sought with a large enough effect; inconclusive = small, poorly fitted or top-dose-only effect, or another doubt; inactive = no such curve, though single readings can be large; an effect the other way counts as inactive or inconclusive. % is set by controls: 0 for no effect and ±100 for the full control effect; potency is the fitted concentration of half-maximal effect.

Cc1ccsc1CN(C)CC(=O)Nc1cccc(S(=O)(=O)N(C)c2ccccc2)c1 was read as Sm TGR block -3%, RE007 growth inh -27%, Lassa entry inh -22%, FMDV inh -13%, HCV inhibitor inconclusive and MARV entry inh inconclusive.
Cc1cc(C(=O)COC(=O)c2cccnc2Cl)c(C)n1CC1CCCO1 (stereo unspecified) was read as Sm TGR block 2%, RE007 growth inh -24%, FMDV inh inconclusive and HCV inhibitor inconclusive.
For CSc1nc2sc3c(c2c(=O)n1-c1ccccc1)CCC(C(C)(C)C)C3 (stereo unspecified) the results were Sm TGR block 4%, Lassa entry inh 11%[46.1 µM], FMDV inh -11% and MARV entry inh -2%[46.1 µM].
Screening O=C(CC1C(=O)N(c2ccccc2)C(=O)N1CCC1=CCCCC1)Nc1ccc(F)cc1 (stereo unspecified) returned Sm TGR block -4%, Lassa entry inh -6%[46.1 µM], FMDV inh 5% and MARV entry inh inconclusive.
Screening Cc1cc(C(=O)COC(=O)c2cccc(NS(C)(=O)=O)c2)c(C)n1CC1CCCO1 (stereo unspecified) returned RE007 growth inh -2%, Lassa entry inh 10µM*, FMDV inh 11µM*, HCV inhibitor inconclusive and MARV entry inh 5.6µM*.
Cc1ccc2oc(=O)cc(CN3CCN(C/C=C/c4ccccc4)CC3)c2c1 was read as Sm TGR block -28%, RE007 growth inh 5%, Lassa entry inh -9%, FMDV inh -15%, HCV inhibitor 10µM* and MARV entry inh -15%[46.1 µM].
Screening O=C(NC(c1ccccc1)c1ccccc1)c1ccc(Br)o1 returned Sm TGR block -2%, RE007 growth inh -1%, Lassa entry inh inconclusive, FMDV inh 5%, HCV inhibitor -2% and MARV entry inh 3%.
`Cc1sc(NC(=O)c2ccco2)nc1-c1ccccc1` gave Sm TGR block -14%, RE007 growth inh -29%, Lassa entry inh inconclusive, FMDV inh -19%, HCV inhibitor 14µM* and MARV entry inh inconclusive.
Cc1ccccc1-c1nn(-c2ccc(F)cc2F)cc1CNCCCN(C)C was read as Sm TGR block -8%, RE007 growth inh 0%, Lassa entry inh inconclusive, FMDV inh -11%, HCV inhibitor 3.2µM* and MARV entry inh 3.5µM*.
For CCCS(=O)(=O)c1c(S(=O)(=O)CCC)c2c(N)cccn2c1C(=O)c1ccccc1 the results were Sm TGR block 50µM*, RE007 growth inh 12%, Lassa entry inh 0%, FMDV inh 1%, HCV inhibitor -12% and MARV entry inh inconclusive.
CC(C)(C)c1ccc(CN(Cc2ccccc2)C(c2ccccn2)c2nnnn2C(C)(C)C)cc1 (stereo unspecified) was read as Sm TGR block 12%, RE007 growth inh -12%, Lassa entry inh 5.6µM*, FMDV inh -22%, HCV inhibitor 10µM* and MARV entry inh inconclusive.
`CC(=CCO)CCO` gave Lassa entry inh inconclusive and MARV entry inh 2%[14.2 µM].
`COc1ccc(NC(=O)CSc2nc3c(sc4ccccc43)c(=O)n2CCCN2CCCC2)cc1` gave Sm TGR block 0%, RE007 growth inh 1%, FMDV inh -4% and HCV inhibitor 2.5µM*.
CCOc1ccc(N(CC(=O)Nc2cccc(OC)c2)S(=O)(=O)c2c(C)noc2C)cc1 was read as Sm TGR block 7%, RE007 growth inh 6%, FMDV inh inconclusive, HCV inhibitor inconclusive and MARV entry inh 3%.
For O=C(Nc1ccc(N2CCCCC2)c(Cl)c1)c1ccc2c(c1)OCCO2 the results were Sm TGR block 10%, RE007 growth inh -1%, Lassa entry inh -24%, FMDV inh 4%, HCV inhibitor 10µM* and MARV entry inh -25%[46.1 µM].
C(=Cc1cnc2ccccc2n1)c1ccc2c(c1)OCO2 was read as RE007 growth inh -2% and FMDV inh 1.8µM*.

High-throughput results deposited in PubChem by National Center for Advancing Translational Sciences (NCATS).
